Assay outcomes: PubChem BioAssay, National Center for Advancing Translational Sciences (NCATS)
Rab9 promoter act – qHTS Assay for Rab9 Promoter Activators; Huh7 Rab9 promoter-luciferase reporter, luminescence, 24 h; Potency, µM (top dose mostly 9.22 µM), for the others: at the highest dose activation, negative = inhibition, actives largely listed as activators; 2.8% of 320,000 active; AID 485297, 2010; also: % of control where 0% means no effect; nearly all actives have a fitted effect of over 60% in size
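Cell-based reporter: Huh7 stable for Rab9 promoter-driven luciferase, plated in reduced-serum medium with 10% FBS at 1500 cells/well, compound-treated 24 h at 37 °C, luminescence read after 10 min reagent.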
FLuc counter – qHTS profiling assay for firefly luciferase inhibitor/activator using purifed enzyme and Km concentrations of substrates (counterscreen for miR-21 project); Luciferin 4-monooxygenase (Photinus pyralis), P08659; purified FLuc, Km substrates, luminescence inhibition; Potency, µM (top dose mostly 57.5 µM), without a hit: top-dose activity change, negative = inhibition, hits mostly inhibitors; 6.9% of 360,000 active;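 also: plate controls were vehicle for no effect and reference inhibitor for full effect; nearly all actives have a fitted effect of over 55% in size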
Target sequence (P08659 whole entry, looked up): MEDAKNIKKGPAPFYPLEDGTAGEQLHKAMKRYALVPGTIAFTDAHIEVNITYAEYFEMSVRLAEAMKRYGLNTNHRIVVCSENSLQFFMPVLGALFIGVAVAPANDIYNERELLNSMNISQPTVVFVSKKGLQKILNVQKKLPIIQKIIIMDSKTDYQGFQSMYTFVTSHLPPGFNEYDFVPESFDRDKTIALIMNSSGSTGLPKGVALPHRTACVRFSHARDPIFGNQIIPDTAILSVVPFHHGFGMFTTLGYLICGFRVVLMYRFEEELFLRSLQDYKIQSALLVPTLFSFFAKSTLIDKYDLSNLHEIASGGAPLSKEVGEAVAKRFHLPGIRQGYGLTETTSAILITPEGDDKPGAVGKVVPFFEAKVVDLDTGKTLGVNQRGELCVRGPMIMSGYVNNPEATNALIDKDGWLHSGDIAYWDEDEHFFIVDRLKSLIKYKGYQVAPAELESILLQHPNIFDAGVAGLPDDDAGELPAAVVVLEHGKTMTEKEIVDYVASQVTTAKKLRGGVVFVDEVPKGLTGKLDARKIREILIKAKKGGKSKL
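Purified P. pyralis luciferase, 10 nM final, with Km-level 10 uM D-luciferin and 10 uM ATP in 50 mM Tris acetate pH 7.5, 10 mM Mg acetate, 0.01% Tween-20, 0.05% BSA; 6-point qHTS titration about 60 µM downward; luminescence read.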
ELG1 genotoxic – qHTS screen for small molecules that induce genotoxicity in human embryonic kidney (HEK293T) cells expressing luciferase-tagged ELG1 | HEK293T ELG1-luciferase reporter, luminescence, 16 h | 1.3% of 330,000 active | Potency, µM (top dose mostly 46 µM), inactives show top-dose activity change, positive = activation, actives largely listed as activators; also: % of control where 0% means no effect; nearly all actives have a fitted effect of over 60% in size
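After overnight (16 hr) compound treatment at 37 °C, ELG1-luciferase HEK293T cells were lysed with ONE-Glo; luminescence quantified 30 min later at room temperature.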
SMN2 splice enh – qHTS Assay for Enhancers of SMN2 Splice Variant Expression; HEK293 SMN2-luciferase splicing reporter, luminescence, 30-36 h; Potency, µM (doses to about 46.1 µM), inactives show top-dose activity change, positive = activation, most hits filed as activators; 2.8% of 210,000 active; AID 1458, 2008; also: % of control where 0% means no effect; nearly all actives have a fitted effect of over 55% in size
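HEK293 cells carry an SMN2 […]–luciferase reporter in which exon 7 inclusion puts luciferase in frame. Cells were plated 10-12 h before compound addition, then incubated 30-36 h at 37C. ONE-Glo luminescence was read; sodium butyrate at 4.5 mM final served as control.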
NPC1 prom act – qHTS Assay for NPC1 Promoter Activators | Huh7 NPC1 promoter luciferase reporter, 24 h | Potency, µM (doses to about 9.22 µM), for the others: at the highest dose activation, most hits filed as activators | 2.4% of 320,000 active; also: % of control where 0% means no effect; nearly all actives have a fitted effect of over 60% in size
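Luminescence read-out of NPC1 promoter-driven luciferase in stably transfected Huh7 cells; compounds delivered in DMSO and left 24 h at 37C, 5% CO2, qHTS titration format.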
An asterisk follows results filed as active; ? = inconclusive; nt = no result given; ! = a repeat was not active; [ ] = dose if it differs, or a comment. This is a sample that favours compounds with a hit; in the whole collection about 7.4% have one here. Calls follow the shape of the dose curve; as a rule, active = well fitted curve in the direction sought with a large enough effect; inconclusive = small, poorly fitted or top-dose-only effect, or another doubt; inactive = no such curve, though single readings can be large; an effect the other way counts as inactive or inconclusive. Potency is read from the fitted curve at half-maximal effect.

SMILES	Rab9 promoter act	FLuc counter	ELG1 genotoxic	SMN2 splice enh	NPC1 prom act
Cc1cc2c(C(C)C)c(O)c(O)c(C=O)c2c(O)c1-c1c(C)cc2c(C(C)C)c(O)c(O)c(C=O)c2c1O	-41%[46.1 µM]	13µM*!	?	-92%	-31%[46.1 µM]
CCCCc1nn2c(=O)cc(COC(=O)Cc3ccccc3)nc2s1	nt	-2%	nt	nt	nt
c1ccc2cc3c(cc2c1)-c1cccc2cccc-3c12	nt	nt	nt	4%	nt
N=C1/C(=C\c2ccc(OC(=O)c3ccccc3Cl)cc2)C(=O)N=C2SC(N3CCOCC3)=NN12	4%	24µM*	9%	nt	14%
COc1ccc(NC(=O)CCc2nc(C3=CCN(Cc4cccc(C)c4)CC3)no2)c(OC)c1	nt	-16%	nt	nt	nt
COC(=O)C(O)(c1ccc(NC(=O)c2cccs2)cc1)C(F)(F)F (centres undefined)	?	15µM*	17%	nt	26%
CC(=O)Nc1ccc(NC(=O)Oc2ccccc2)cc1	-1%	?	2%	2%	-4%
CCOc1ccc(NC(=O)c2ccc(NC(=O)COC(=O)Cc3ccccc3)cc2)cc1	?	-14%	?	20µM*	?
CN1C(=O)C(=Cc2ccc(N3CCCCCC3)o2)C(=O)N(C)C1=S	?	11µM*	?	20%	?
Nc1c2c(nc3sc4c(c13)CCCCC4)CCCC2	?	6µM*	-5%	11µM*	4µM*
CN1CCc2cc3c(c4c2C1Cc1ccccc1-4)OCO3 (centres undefined)	6.3µM*	-1%	-6%	nt	9%
O[C@H](CN1CC1)[C@@H](O)CN1CC1	nt	nt	nt	-12%[9.22 µM]	nt
O=C1/C(=C/c2ccc(F)cc2)Oc2cc(OC(=O)N3CCOCC3)ccc21	22%	5.4µM*	4%	nt	27%
O=C(Cn1cnc2ccccc2c1=O)NCC(=O)N1CCC2(CC1)OCCO2	-2%	2%	0%	21%	0%
N#Cc1cccc(NC(=O)c2sc3nc4c(cc3c2N)N2CCC4CC2)c1	nt	12µM*	nt	nt	nt
CN1C(=O)C(=Cc2ccc(N3CCOCC3)o2)C(=O)N(C)C1=O	4%	?	14%	?	3%
O=C(O)C(O)(c1ccc(-c2ccccc2)cc1)c1ccc(-c2ccccc2)cc1	nt	nt	nt	-10%[9.22 µM]	nt
CC(C)(C)C(=O)c1cn(CC(=O)NCc2ccco2)c2ccccc12	3.2µM*	?	?	14µM*	?
CCCCCCOc1ccc(CN2CCN(C)CC2)cc1	?	6.7µM*	5.8µM*	-3%	?
CC(C)(C)c1ccc(C(=O)NC(=S)Nn2cnnc2)cc1	23%	19µM*	1%	nt	20%
CCOC(=O)[C@@H]1[C@@H]2c3ccccc3-c3ccccc3[C@H]2C[C@H]1O	nt	nt	nt	-7%[9.22 µM]	nt
c1cncc(CNC2=NCCCCC2)c1	2%	5%	5%	-21%	-4%
O=C(CN1C(=O)S/C(=C\C=C\c2ccccc2)C1=O)Nc1ccccc1C(=O)O	10%	27µM*	3%	nt	1%
CN(C)c1ccc(NC(=O)Oc2ccccc2)cc1	11%	3µM*	?	-2%	1%
CCN(N=O)C(N)=O	nt	nt	nt	7%	nt
SMILES	Rab9 promoter act	FLuc counter	ELG1 genotoxic	SMN2 splice enh	NPC1 prom act
CC(=O)Nc1ccccc1C(=O)OCC(=O)c1ccc2c(c1)OCCO2	3.5µM*	0.76µM*	11%	nt	?
O=C(CSc1nnc(NC(=O)c2cccc(F)c2)s1)NCc1ccco1	?	3.4µM*	26%	nt	?
CN(C)C(=O)Oc1ccc2c(c1)O/C(=C\c1ccc(Cl)cc1)C2=O	4.5µM*	?	?	nt	?
O=C1NC(=O)N(c2cccc(Br)c2)C(=O)/C1=C/c1ccsc1	-7%	17µM*	0%	nt	-2%
O=C1NC(=O)N(c2ccc(Br)cc2)C(=O)/C1=C/c1ccsc1	0%	?	0%	nt	-8%
CN(CC(=O)N1CCc2ccccc21)S(=O)(=O)c1cccs1	3.5µM*	12µM*	10µM*	11µM*	2.8µM*
CCCCNC(=O)Nc1ccc(C(O)(C(=O)OC)C(F)(F)F)cc1 (centres undefined)	13%	?	16%	nt	13%
COc1cccc(NC(=O)CCc2nc(-c3ccc(C(C)(C)C)cc3)no2)c1	nt	2.7µM*	nt	-72%	nt
Cc1ccc(N=Nc2cc(C)ccc2N)cc1	0.32µM*	0.19µM*	0.46µM*	nt	0.5µM*
